# In all, about 33,000 sequences were measured (“E-score (-0.5 to 0.5)”: median about -0.011, highest 2% from about 0.28 on). This excerpt belongs to a sample that is enriched for the highest values.
# Biological target: T1, Gcr1 (UniProt P07261)
# T1 sequence: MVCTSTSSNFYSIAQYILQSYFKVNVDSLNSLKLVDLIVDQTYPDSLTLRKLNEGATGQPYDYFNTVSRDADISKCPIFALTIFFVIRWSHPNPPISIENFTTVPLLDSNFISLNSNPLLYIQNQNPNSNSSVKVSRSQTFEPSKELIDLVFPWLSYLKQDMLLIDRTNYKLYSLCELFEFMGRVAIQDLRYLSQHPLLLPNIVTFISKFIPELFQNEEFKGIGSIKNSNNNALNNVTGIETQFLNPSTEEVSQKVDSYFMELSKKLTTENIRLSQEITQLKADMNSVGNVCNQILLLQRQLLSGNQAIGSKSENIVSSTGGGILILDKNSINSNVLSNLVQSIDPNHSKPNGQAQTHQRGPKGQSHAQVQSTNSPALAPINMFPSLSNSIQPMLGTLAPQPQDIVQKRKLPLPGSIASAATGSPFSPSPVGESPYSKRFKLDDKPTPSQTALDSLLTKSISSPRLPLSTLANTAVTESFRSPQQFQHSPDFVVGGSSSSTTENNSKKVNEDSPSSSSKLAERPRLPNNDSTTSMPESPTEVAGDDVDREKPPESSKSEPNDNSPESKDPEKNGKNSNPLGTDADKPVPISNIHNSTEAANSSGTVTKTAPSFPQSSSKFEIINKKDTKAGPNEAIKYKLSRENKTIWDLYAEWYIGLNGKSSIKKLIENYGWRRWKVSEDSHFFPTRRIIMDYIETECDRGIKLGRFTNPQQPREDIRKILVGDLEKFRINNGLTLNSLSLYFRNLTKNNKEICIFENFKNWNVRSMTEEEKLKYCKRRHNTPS
# Test: PBM E-score (8-mer binding enrichment) (E-score (-0.5 to 0.5)); higher = stronger / more preferred TF binding
# Settings: protein concentration: 100 nM; construct: GST-full length
# Summary of the method: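 E-scores (a modified Wilcoxon-Mann-Whitney statistic) were assigned by the Universal PBM Analysis Suite to every ungapped eight-base word pooled with its reverse complement. The input came from universal all-10-mer Agilent arrays made double-stranded by primer extension and probed with GST-tagged yeast transcription factors at about 100-200 nM. Fluorescent anti-GST detected bound protein, and masliner normalised the scans.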
row,Sequence,PBM E-score
1,ATACTGCA,0.0345
2,ACCACTCA,-0.067
3,CAGGACGC,0.412
4,CCTTCCCA,0.122
5,TGGCTGAA,0.0392
6,AGGCGCTC,-0.0859
7,GGCCCCCA,0.231
8,GCGGGGCC,0.131
9,ACGCTTCC,0.313
10,ATTTTACC,0.0326
11,AAGCACCC,0.283
12,AGATTCCT,0.399
13,ACCTCTAA,0.16
14,CGCATCCC,0.319
15,ATTCCGTC,0.0616
16,ACCGGAGG,-0.09
17,GATCCTGA,0.0899
18,CCGTCCAA,0.13
19,ATTCCAGC,0.299
20,CGAACACC,-0.135
21,CGGCTCCC,0.34
22,ATCCAATC,0.13
23,CCAGATAC,0.294
24,GGTTTGGA,0.115
25,AACTAAAT,0.123

row,Sequence,PBM E-score
1,GACAAACA,-0.0622
2,ATTACAGG,0.355
3,GTCGCAAC,0.0865
4,ATTTTAGC,0.0912
5,ACTGGAAG,0.463
6,CCCACAAG,0.0598
7,ACGCGTCT,0.155
8,AAACTGGT,0.178
9,AGACGCTG,0.254
10,AGCGCCAA,0.124
11,GGCATCCC,0.4
12,GGGAACCC,0.336
13,CACGCAGC,0.295
14,CGCCATAC,0.127
15,ACCAATAA,0.0976
16,AGCGTCCG,0.165
17,ACAGATTC,0.176
18,ACATCCCA,0.0139
19,GCATCTCA,0.139
20,CCGCTTCA,-0.0817
21,CTCTAAGA,-0.00019
22,AAAGTTAA,0.0767
23,CAAGCCGC,-0.00721
24,TAGAGGAA,0.396
25,GATGCTGC,0.276

row,Sequence,PBM E-score
1,GGAACGGA,-0.0468
2,ACCTGAGA,-0.038
3,GTCCTGTA,0.168
4,TCGTTTCA,0.077
5,ATTGCGGG,-0.0146
6,GGCACCAC,0.249
7,GACAAGAC,0.0539
8,AAGAAGCT,0.386
9,ATGGTTCC,0.0654
10,AAGCAACC,0.0616
11,TCCGGAAA,0.172
12,AGATCCCC,0.156
13,CAATCGAG,0.00485
14,ATAGTGTG,0.106
15,GCTTCTGA,0.0646
16,TCAGCTAA,-0.225
17,AGCACTAA,-0.0258
18,GGTTTGAC,0.0178
19,CGTTCATA,-0.0211
20,CCAGCTGC,0.218
21,ACTCATAA,-0.0566
22,AGGATCCG,0.0808
23,AACTGTGC,-0.181
24,CAGGATGG,-0.132
25,ACACTGAG,-0.126

row,Sequence,PBM E-score
1,AGACATTA,-0.0316
2,CCAGAAGA,0.187
3,ATGGAAGA,-0.0302
4,CGACTGGC,-0.241
5,AGGGCTTG,-0.209
6,AAGGTTGT,0.0394
7,ATGACATA,0.127
8,CATTCCCA,0.103
9,CTCGGTAA,-0.22
10,ATTCCAAC,0.221
11,CTGGTTGC,0.288
12,GATTCCTA,0.439
13,GAGGAACA,-0.193
14,CCTATTGC,-0.0151
15,CGAGGGTC,-0.166
16,GTGGAAGA,0.172
17,CAAGCCCA,-0.244
18,CGGTCCAC,-0.225
19,CTGCGACA,-0.106
20,AACTACTC,0.0802
21,ATAGAGAA,-0.111
22,GATTAAAA,0.249
23,GAGCACCA,0.207
24,GGCAACCA,0.374
25,CGCTGCCC,0.164

row,Sequence,PBM E-score
1,TGTAGCAA,-0.0217
2,AACCGGGT,0.0617
3,CTGGCATC,0.304
4,AGACGCCA,0.283
5,ATCGTGGC,-0.103
6,CGCTTCTA,0.259
7,ATCCACGA,0.0269
8,ATTTTGGA,0.282
9,CGGATCCC,0.341
10,GGCACCCA,0.381
11,ACGGAAGA,0.0748
12,GATGGATA,0.0193
13,AGGAGTCC,0.303
14,CACGAAGC,0.311
15,ATTACTGA,-0.0681
16,AGAAGCAG,0.174
17,CGTGGTGC,-0.0202
18,CAAATGGG,-0.0381
19,AAGCATCC,0.404
20,GAAGCGTC,0.268
21,AATGGAAT,0.301
22,ATGCATCC,-0.00178
23,ACCTGTGG,-0.0729
24,CCTGTATC,0.324
25,ACCCTCCG,-0.333

row,Sequence,PBM E-score
1,ACGTTCTC,-0.172
2,CAGGATGC,0.446
3,CAAATTGG,0.213
4,GCGCATAC,0.0321
5,CCACTACG,0.323
6,CAGCGCCA,0.0174
7,GCCCAAAC,0.111
8,CTGTATCC,0.207
9,CTTTCGAA,-0.0912
10,CAACCAAA,0.313
11,ATAATTAA,0.134
12,GCACGCCC,-0.122
13,TAGCGATA,-0.0939
14,AGTGGAAC,0.364
15,CTGCTACA,0.0929
16,AGCATCTA,0.319
17,CCAATACC,0.205
18,AGCATCAC,0.00094
19,CCACTAAC,0.21
20,AAAAGGAC,0.0425
21,AACACCCA,-0.0911
22,CATTCCAC,0.0952
23,CTCCGCGA,0.0908
24,AAGAGGCG,0.0559
25,GAGATGCC,0.158

row,Sequence,PBM E-score
1,AATGGATG,0.134
2,CTCCACTA,0.215
3,CGGATCGC,-0.0306
4,GAGAACCC,-0.162
5,AACGAAGC,0.00062
6,AGCTGCCC,0.217
7,AAGTGGTA,0.176
8,AGTGGCAG,0.287
9,TCCACTAA,0.418
10,ACGGGGTA,0.129
11,GCAGCCGC,0.282
12,GTGCTACA,-0.119
13,CATGCCAC,-0.109
14,CAAGAGAA,0.0254
15,CTCGGGGC,-0.101
16,AGTCTACG,-0.0187
17,CCGATGAC,-0.0977
18,CAACTGGA,0.212
19,CAGCTTCA,0.0949
20,CCATGGGC,0.0107
21,CGGCAGCA,-0.0108
22,ACGCATCC,0.311
23,TCTCAAAA,0.137
24,CATCGACG,-0.0993
25,CGGAAGCA,0.0914

row,Sequence,PBM E-score
1,CGACTGTC,-0.252
2,CATGCGGC,-0.0307
3,TATTAAAA,0.243
4,ATTCAAGC,-0.0491
5,ACGTATAA,0.132
6,AATTAGGT,0.0846
7,GCCAAGAA,0.124
8,TACAGATA,-0.0799
9,CGGATTGA,-0.116
10,GAAGCTGA,0.322
11,CGGCAACA,0.206
12,AAAAGTAA,0.157
13,GATTCGCC,0.0655
14,CGTTCCCA,-0.0578
15,CGGCTCAA,0.00705
16,TGGAACCA,0.357
17,AGAACCGG,0.214
18,AACTGGAC,0.198
19,GGCTACTA,0.219
20,AATGCTCT,-0.112
21,GTCGGCAA,0.0614
22,GCCACTCC,-0.045
23,ATACGTAT,0.284
24,AGGAAGAG,-0.0854
25,AGCGCCGA,0.0415

row,Sequence,PBM E-score
1,CAGCCCCG,-0.107
2,ACGTCCAA,0.00712
3,CTACCGTC,-0.0298
4,AGCTAGAG,-0.226
5,GCTGGTAA,0.122
6,AGCACCAC,0.235
7,CTTATAAC,-0.0336
8,ACCTATAG,0.161
9,CGGCGTGC,-0.094
10,ACGGAAGC,0.344
11,ACACTGGT,0.035
12,AAATGGTT,0.0753
13,CGGGAGAC,0.036
14,ACTATAGA,0.0257
15,AGGTAAAG,-0.112
16,CAGCACCC,0.277
17,AATAGAGG,0.297
18,ACGGCGCC,0.312
19,ATACCGGG,0.208

# From the supplement of paper PMC3334620
